Experimental findings from ChEMBL document CHEMBL1961873, “Compounds: GSK PKIS; Assays: Nanosyn kinase panel” (2012) are described below.
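Further: mean inhibition value from the GSK PKIS profiling set.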

Sequence of Serine/threonine-protein kinase SIK1 (Homo sapiens) (P57059 whole entry): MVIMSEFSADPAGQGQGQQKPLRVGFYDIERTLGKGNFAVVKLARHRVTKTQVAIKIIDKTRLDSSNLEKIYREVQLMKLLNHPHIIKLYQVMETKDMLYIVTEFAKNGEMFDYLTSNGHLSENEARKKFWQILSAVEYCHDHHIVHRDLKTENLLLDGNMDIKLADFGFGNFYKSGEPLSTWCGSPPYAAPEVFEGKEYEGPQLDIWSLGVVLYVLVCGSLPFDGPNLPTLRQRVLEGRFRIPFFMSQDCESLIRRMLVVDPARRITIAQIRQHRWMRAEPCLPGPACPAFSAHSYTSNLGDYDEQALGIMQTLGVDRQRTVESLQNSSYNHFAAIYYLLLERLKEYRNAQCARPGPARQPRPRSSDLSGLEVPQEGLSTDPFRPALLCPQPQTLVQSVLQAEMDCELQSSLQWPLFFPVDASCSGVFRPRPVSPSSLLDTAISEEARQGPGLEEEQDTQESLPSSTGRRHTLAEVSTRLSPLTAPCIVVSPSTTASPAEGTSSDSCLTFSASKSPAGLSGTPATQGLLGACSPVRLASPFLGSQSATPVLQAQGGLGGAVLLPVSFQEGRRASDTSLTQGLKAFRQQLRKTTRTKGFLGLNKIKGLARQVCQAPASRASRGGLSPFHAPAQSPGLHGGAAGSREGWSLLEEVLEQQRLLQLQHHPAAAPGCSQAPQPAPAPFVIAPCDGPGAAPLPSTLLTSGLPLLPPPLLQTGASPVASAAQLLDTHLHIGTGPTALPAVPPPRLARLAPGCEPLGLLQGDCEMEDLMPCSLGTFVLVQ

The assay concerns the target Serine/threonine-protein kinase SIK1 (Homo sapiens) (UniProt P57059). To be noted: at 1 µM.
For orientation: inhibition means the change of the read-out against control, counted positive when it falls. In the case of `COc1ccc2ncn(-c3cc(O[C@H](C)c4ccccc4Cl)c(C(N)=O)s3)c2c1`, the inhibition came to 11.2%.

With `C#Cc1cccc(Nc2ncnc3ccc(OCCCCNCCS(C)(=O)=O)cc23)c1`, the inhibition worked out at 38.7%.

Take `NS(=O)(=O)c1ccc(Nc2cc(-c3ccc(O)c(F)c3)n[nH]2)cc1`: the inhibition is -0.79%.

On to `C[C@@H](Oc1cc(-n2cnc3ccc(OCC4CCN(C)CC4)cc32)sc1C(N)=O)c1ccccc1Cl`, for which the inhibition came out at 42%.

Consider `Fc1ccc(-c2ncn(CCCN3CCOCC3)c2-c2ccncc2)cc1`, for which the inhibition was 3.56%.

Turning to `NS(=O)(=O)c1ccc(N/N=C2\C(=O)Nc3ccc(C(=O)NCCCn4ccnc4)cc32)cc1`, the inhibition turned out to be 13.9%.

As to `COc1ccc2cc(-c3c(-c4ccncc4)nc(-c4ccc(S(C)(=O)=O)cc4C)n3C)ccc2c1`, the inhibition amounted to 9.27%.

`Clc1ccc(CNc2nccc(-c3cnn4ncccc34)n2)cc1`: the inhibition was 1.65%.

On to `COC(=O)Nc1nc2ccc(Sc3ccc(NC(=O)Nc4cc(C(F)(F)F)ccc4F)cc3)cc2[nH]1`, for which the inhibition turned out to be 0.98%.

With `Fc1ccc(-c2ncn(C3CCNCC3)c2-c2ccnc(Oc3ccc4c(c3)OCO4)n2)cc1`, the inhibition turned out to be 6.9%.

Regarding `Cc1ccc(C(=O)NC(C)C)cc1-c1ccc(C(=O)NCC2CC2)cc1`, the inhibition was -1.49%.

Take `CCS(=O)(=O)c1ccc(OC)c(Nc2ncc(-c3ccccc3Cl)o2)c1`: the inhibition turned out to be 0.14%.

In the case of `NC(=O)c1cc(-c2ccncc2)cc(-c2ccccc2)c1N`, the inhibition was determined as 24%.

`c1ccc(-c2n[nH]cc2-c2ccnc(-c3ccc(OCCN4CCOCC4)cc3)c2)nc1`: the inhibition was -2.45%.

Regarding `Cc1ccc(C(=O)NC2CCC2)cc1-c1ccc(C(=O)NCC2CC2)cc1`, the inhibition came to 3.12%.

Turning to `CN(c1ccc(NC(=O)Nc2c(Cl)cccc2Cl)cc1)c1ccnc(Nc2cccc(CS(C)(=O)=O)c2)n1`, the inhibition stood at 13.3%.

For the molecule `CS(=O)(=O)CCNCc1cc(-c2cc3c(Nc4ccc(OCc5cccc(F)c5)c(Cl)c4)ncnc3s2)cs1`, the inhibition came to 7.6%.

Consider `Fc1ccc(-c2c(-c3ccncc3)nc3n2CCS3)cc1`, for which the inhibition turned out to be 7.55%.

Regarding `Cc1ccc(NC(=O)c2ccoc2)cc1-c1ccc(C(=O)NCC2CC2)cc1`, the inhibition worked out at 0.11%.

For the molecule `NS(=O)(=O)c1ccc(N/N=C2\C(=O)Nc3ccc(-c4cnco4)cc32)cc1`, the inhibition was 14.3%.

Turning to `O=C(Nc1n[nH]c2cc(-c3cc(F)ccc3F)ccc12)C1CC1`, the inhibition stood at 11.2%.

Regarding `Nc1nccc(-c2c(-c3ccc(F)cc3)ncn2C2CCC(O)CC2)n1` (centres undefined), the inhibition amounted to 4.75%.

On to `C[C@@H](Oc1cc(-n2cnc3ccc(OC4CCN(C)CC4)cc32)sc1C(N)=O)c1ccccc1Cl`, for which the inhibition was determined as 19.3%.

In the case of `CCS(=O)(=O)c1ccc(OC)c(Nc2ncc(-c3cccc(-c4ccccc4F)c3)o2)c1`, the inhibition was found to be 2.58%.

As for `O=C1Nc2ccc(I)cc2C1=Cc1cc(Br)c(O)c(Br)c1`, the inhibition amounted to 9.38%.

With `COc1cccc(/C=N/Nc2ncnc3c2cnn3-c2cccc(OC)c2)c1`, the inhibition was determined as 8.61%.

As to `COc1cc2ncn(-c3cc(OCc4cccs4)c(C(N)=O)s3)c2cc1OC`, the inhibition is 23.7%.

For `NC(=O)c1ccc(Oc2nccc(-c3c(-c4ccc(F)cc4)ncn3C3CCNCC3)n2)cc1`, the inhibition stood at 11.3%.

As to `CN(C)CCCNc1nccc(-c2c(-c3ccc(F)cc3)nn3cc(C(F)(F)F)ccc23)n1`, the inhibition was 7.21%.

On to `O=C1NC(=O)C(c2cccc(Cl)c2)=C1Nc1ccc(Cl)c(C(=O)O)c1`, for which the inhibition came out at 5.1%.

For `NC(=O)Cc1ccccc1Oc1nccc(-c2c(-c3ccc(F)cc3)ncn2C2CCNCC2)n1`, the inhibition turned out to be 4.7%.

As for `Fc1ccc(-c2ncn(C3CCNCC3)c2-c2ccnc(Oc3ccc(F)c(F)c3)n2)cc1`, the inhibition is 7.15%.

In the case of `O=C(Nc1n[nH]c2cc(-c3ccccc3)ccc12)C1CC1`, the inhibition amounted to 9.28%.

For `Cc1nnc(-c2ccc(C)c(-c3ccc(C(=O)NCc4ccc(Cl)cc4)cc3)c2)o1`, the inhibition is 7.21%.
